PERK inhibitor: inhibitors of human PERK kinase; Q9NZJ5; CHO PERK-DD fusion, SEAP luminescence translation reporter; inhibition, % at 5.6 µM; 220,000 compounds, 0.17% hits; AID 1416;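 active means inhibition above the mean inhibition of all tested compounds plus 3 SD, set separately per screening campaign, cut at about 2.9% in these data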;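 further: PERK kinase domain activated by AP20187 dimerizer at 100 nM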
PGE2 EP2 inh: blocks the human prostaglandin E2 receptor EP2 | P43116 | C6 glioma cells expressing human EP2, cAMP TR-FRET; cells stimulated with saturating PGE2 | inhibition, % at 25 µM | 260,000 compounds, 0.52% hits | AID 1422;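 active means percent inhibition above 40 after rounding to a whole number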;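 further: rat C6 glioma host cells with rolipram phosphodiesterase inhibitor present; the protocol text gives 20 µM as final concentration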
Target sequence (P43116 whole entry, looked up): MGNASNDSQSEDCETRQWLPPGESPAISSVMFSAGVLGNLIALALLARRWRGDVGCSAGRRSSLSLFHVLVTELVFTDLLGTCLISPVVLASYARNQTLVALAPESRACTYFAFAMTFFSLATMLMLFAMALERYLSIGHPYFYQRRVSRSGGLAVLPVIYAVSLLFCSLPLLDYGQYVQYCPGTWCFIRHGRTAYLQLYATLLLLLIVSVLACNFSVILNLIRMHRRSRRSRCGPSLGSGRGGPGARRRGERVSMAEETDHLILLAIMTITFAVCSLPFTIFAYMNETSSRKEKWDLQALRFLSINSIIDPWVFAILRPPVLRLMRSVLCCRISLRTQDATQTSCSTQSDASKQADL
eIF4E-4G inh: blocks eIF4E binding to eIF4G; P63073+Q04637; TR-FRET eIF4E-eIF4GI(517-606) binding, 2 h; AID 782; inhibition, % at 21.7 µM; 220,000 compounds, 0.37% hits;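 active means inhibition above about 30%, limit read from the data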
EP2 modulator: modulates human prostaglandin E2 receptor EP2 signaling; EP2-expressing cells, cAMP HTRF FRET, PGE2 co-stimulation; 260,000 compounds, 0.83% hits; induction, % at 25 µM;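 active means compounds whose cAMP rise, as percent of the full-agonist control response, exceeds 60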;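 further: rat C6 glioma line stably carrying human EP2 under a CMV promoter; the protocol text gives 20 µM as final concentration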
Numbers stand for hits; i = inactive; nt = not tested or not shown; ! = a repeat was not active; [ ] = another dose, or the depositor's remark. A selection: hits, their analogues and other compounds. The true share with any hit is near 1.8%.

SMILES	PERK inhibitor	PGE2 EP2 inh	eIF4E-4G inh	EP2 modulator
O=C(Cn1nnc(-c2cccs2)n1)NCc1ccco1	2.9	i	i	i
N[C@@H](CSC1(c2ccc(Cl)cc2)c2ccccc2-c2ccccc21)C(=O)O	nt	44	nt	i
CCS(=O)(=O)N1Cc2ccccc2CC1C(=O)NC(C)C12CC3CC(CC(C3)C1)C2 (centres undefined)	i	i	i	63
CO/N=C/c1ccc(Sc2ccccc2N)c([N+](=O)[O-])c1	i	i	i	i
C#CCN1C(=O)C(O)(CC(=O)c2ccc(OC)c(OC)c2)c2ccccc21 (centres undefined)	i	i	97.3	i
CCn1c2ccccc2c2cc(/C=N/NC(=O)c3ccccc3)ccc21	i	i	i	i
C/C(=N\NC1=N[C@H]2CS(=O)(=O)C[C@H]2S1)c1ccccc1	3.3	i	i	i
OCCN1CCN(CCCN2c3ccccc3Sc3ccc(Cl)cc32)CC1	i	i	i	i
C=CCC(O)(CC=C)C1CCCN1Cc1ccnc(N2CCCC2)n1 (centres undefined)	nt	i	nt	i
CCC1CCCCN1C(=O)CSc1nc2c(cnn2-c2ccc(C)cc2)c(=O)[nH]1 (centres undefined)	3.2	i	i	i
O=c1ccc(/C=C/c2ccccc2)nn1Cc1ccc(Cl)cc1Cl	i	i	i	i
Cc1cc2cc(C(c3nnnn3CC3CCCO3)N3c4ccccc4CC3C)c(=O)[nH]c2cc1C (centres undefined)	nt	i	nt	i
Cc1ccc(-c2csc(N=C(N)N)n2)cc1	i	i	i	i
CCOc1ccc2[nH]c(=O)c(CN(C(=O)Nc3ccc(F)cc3)C3CCCC3)cc2c1	nt	i	nt	i
O=C(Nc1nccs1)c1cc(-c2ccccc2)nc2ccccc12	i	i	i	i
COc1ccc(CN2C(=O)/C(=C/c3ccc(-c4ccc(Cl)c(C(=O)O)c4)o3)SC2=S)cc1	i	i	65	i
c1ccc(Nc2nc(N3CCOCC3)nc(N3CCOCC3)n2)cc1	i	i	i	i
Cc1ccc(NC(=O)CN2C(=O)S/C(=C/c3ccc(-c4cccc(C(=O)O)c4)o3)C2=O)cc1	i	i	43	i
O=C(NNC(=O)c1ccccc1)C(=O)N1CCCCC1	3.1	i	i	i
COc1ccc(Nc2nnc(C)c(=O)[nH]2)c(OC)c1	4.2	i	i	i
OC1(c2ccccc2)CCN(Cc2cccc(Oc3ncccn3)c2)C1 (centres undefined)	nt	i	nt	i
CCC(=O)Nc1ccc(NC(=O)c2ccc([N+](=O)[O-])o2)cc1	nt	68.1	nt	i
O=C(Nc1nccs1)c1c(O)c2c([nH]c1=O)CCCC2	i	i	i	i
COCCn1nnnc1C(c1cc2ccc(C)cc2[nH]c1=O)N1CCN(c2ccccc2OC)CC1 (centres undefined)	nt	i	nt	i
COc1ccc(OC)c2c1C(=O)c1ccccc1C2=O	i	i	i	i
SMILES	PERK inhibitor	PGE2 EP2 inh	eIF4E-4G inh	EP2 modulator
CCOC(=O)CSc1nc2ccc(C)cc2cc1CC	nt	i	nt	62
Cc1ccccc1CSc1ncnc2ccccc12	i	i	i	62.4
Cc1ccc2[nH]c(=O)c(CN(CCO)C(c3nnnn3C(C)(C)C)C(C)C)cc2c1 (centres undefined)	nt	i	nt	i
COc1cccc(N2CCN(c3ncnc4c3[nH]c3ccc(F)cc34)CC2C)c1 (centres undefined)	i	98.9	i	i
O=C(Nc1cccc(-c2cn3ccccc3n2)c1)c1cccc(Cl)c1	i	61.1	i	i
O=C(COC(=O)c1ccc(F)cc1)Nc1cc(S(=O)(=O)N2CCOCC2)ccc1N1CCCC1	i	i	i	i
Cc1nc(=S)c2ccccc2[nH]1	i	i	i	i
CC(C)(C)c1cccc(P(=O)(c2ccccc2)c2ccccc2)c1O	i	i	i	66.2
O=C(Nc1ccc2c(c1)Cc1ccccc1-2)[C@@H]1[C@H](C(=O)O)[C@]2(Cl)C(Cl)=C(Cl)[C@@]1(Cl)C2(Cl)Cl	nt	42.0	nt	i
O=C1/C(=C/c2ccncc2)SC(=S)N1Cc1ccccc1	i	44	i	i
O=C(NCc1ccc(-c2nc3ccccc3s2)cc1)c1ccc(Br)o1	i	i	i	i
CCc1c(C)sc2nc(-c3ccc(OC)cc3)nc(SCCOC(N)=O)c12	nt	i	nt	i
COc1ccc([C@H](C)NC[C@H](O)c2ccc(O)c(NC=O)c2)cc1	i	i	i	81.2
O=C(Nc1ccc2c(c1)Cc1ccccc1-2)c1ccncc1	i	i	i	i
O=C(CSc1ncnc2sc3c(c12)CCCC3)OCc1ccccc1	nt	i	nt	62.4
O=C(c1ccc(F)cc1F)N1CCC(Cn2nc(-c3ccccc3)ccc2=O)CC1	nt	nt	nt	i
CCc1nnc(NC(=O)CSc2nnc(-c3ccc(Br)cc3)o2)s1	nt	i	nt	i
CCOC(=O)c1c(C)noc1-c1ccc(Br)o1	4.6	i	i	i
O=C(Cc1ccc([N+](=O)[O-])cc1)N1N=C2CCCCC2C1(O)C(F)(F)F (centres undefined)	i	i	i	72.0
CCOc1ccc2[nH]c(=O)c(C(c3nnnn3CC3CCCO3)N(CC)Cc3ccccc3)cc2c1 (centres undefined)	nt	i	nt	i
Cc1ccc(-c2nc(C(Cl)Cl)c3ccccc3n2)cc1	i	i	i	61.5
CCCC(c1cc(C(C)(C)C)c(O)cc1C)c1cc(C(C)(C)C)c(O)cc1C	nt	63.8	nt	i
COc1ccc(S(=O)(=O)N2CCN(S(=O)(=O)c3ccccc3Br)CC2)cc1	nt	i	nt	i
Cc1ccc(/C=C/c2ccc(=O)n(Cc3ccc(Cl)cc3Cl)n2)cc1	3.0	nt	i	i
C/C(=N/NC(=O)Cc1cccn1C)c1ccccc1	i	i	i	i
SMILES	PERK inhibitor	PGE2 EP2 inh	eIF4E-4G inh	EP2 modulator
Cc1ccc(C)c(-c2csc(N)c2C(=O)OC(C)C)c1	i	i	i	62.9
N/C(=N\OC(=O)COc1ccc2ccccc2c1Br)c1ccccn1	i	i	i	62
CCC(C)C(=O)N1CCCC(c2nc(-c3cccs3)no2)C1 (centres undefined)	i	i	i	i
CCOC(=O)c1c(NC(=O)c2cc(-c3ccc(O)cc3)on2)sc(C(C)=O)c1C	i	i	31.4	i
c1ccc(Sc2ncnc3ccccc23)cc1	i	i	i	i
COC(=O)c1cccc(S(=O)(=O)N(Cc2ccco2)Cc2cc3ccc(C)cc3[nH]c2=O)c1	nt	i	nt	i
CCNc1nc(NCC)nc(SCCOC(=O)Nc2ccc(Cl)cc2Cl)n1	i	i	i	i
C=CCOc1ccc(Cl)cc1C1C2=C(CCCC2=O)NC2=C1C(=O)CCC2	nt	i	nt	i
CCC(=O)Nc1nn(C)c2nc3c(C)cccc3cc12	i	i	i	i
CCOc1ccc2nc(SCC(=O)N3c4ccccc4CC3C)c(C#N)cc2c1 (centres undefined)	nt	i	nt	i
Cc1ccn2c(Nc3ccccc3)c(-c3ccccn3)nc2c1	i	i	i	i
CCCC(=O)Nc1c(C(=O)OCC)oc2ccccc12	i	i	i	i
O=C1C2=C(Nc3cc([N+](=O)[O-])ccc3N2)O[C@H]1c1ccc([C@H]2OC3=C(Nc4ccc([N+](=O)[O-])cc4N3)C2=O)cc1	nt	58.0	nt	i
O=C(Nc1nccs1)c1cc(-c2ccco2)nc2ccccc12	i	i	35.9[fluorescence artefact?]	i
CCC(=O)Nc1cccc(NC(=O)CSc2nc(C3CCCCC3)nc3ccccc23)c1	nt	i	nt	i

Compound activity: PubChem BioAssay, several laboratories
